Source: PubChem BioAssay (Tox21)
Results filed as inconclusive are left out. A call without a number means that no potency is given here. Unmarked numbers belong to inactive results. Active and inactive are the calls of the source. Unless noted, calls follow the shape of the dose curve; as a rule, active = well fitted curve in the direction sought with a large enough effect in the repeat runs; inconclusive = weak or mixed curves; inactive = no such curve, though single readings can be large; an effect the other way counts as inactive or inconclusive.

Legend:
[1] = qHTS assay to identify small molecule antagonists of the thyroid receptor (TR) signaling pathway - cell viability counter screen (AID 743064); also: nearly all actives have a fitted effect of over 50% in size
Procedure, shortened: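 Plate GH3.TRE-Luc cells; incubate 4 h at 37 °C; add compound, then T3 to 1 nM final; incubate 23.5 h; add CellTiter-Fluor; incubate 30 min at 37 °C, 5% CO2; read fluorescence.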

[2] = molecular target: Estrogen receptor (Homo sapiens) (UniProt P03372); assay: qHTS assay to identify small molecule antagonists of the estrogen receptor alpha (ER-alpha) signaling pathway (AID 743069; active = well fitted curve in the direction sought with a large enough effect in the signal ratio in the repeat runs, not every such curve was filed as active; the % refers to the signal ratio)
Procedure, shortened: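 Fluorescence intensity from a beta-lactamase FRET substrate served as the read-out. Cells: HEK293 with stably integrated ER-alpha-UAS-bla reporter. Agonist 17beta-estradiol was co-added with compounds; incubation 18 hr at 37C, substrate 2 hr at room temperature.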

[3] = molecular target: Estrogen receptor (Homo sapiens) (UniProt P03372); assay: qHTS assay to identify small molecule agonists of the estrogen receptor alpha (ER-alpha) signaling pathway (AID 743075; calls by dose curve)
[4] = molecular target: Estrogen receptor (Homo sapiens) (UniProt P03372); assay: qHTS assay to identify small molecule agonists of the estrogen receptor alpha (ER-alpha) signaling pathway using the BG1 cell line (AID 743079); conditions: BG1Luc4E2 cells, ERE-luciferase agonist, 22 h; activation: at 70.3 µM (top of the series); also: nearly all actives have a fitted effect of over 20% in size
[5] = qHTS assay to identify small molecule antagonists of the estrogen receptor alpha (ER-alpha) signaling pathway using the BG1 cell line - cell viability counter screen (AID 743081);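 also: compound given together with 17beta-estradiol as the ER stimulus; nearly all actives have a fitted effect of over 45% in size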
[6] = molecular target: Aromatase (Homo sapiens) (UniProt P11511); assay: qHTS assay to identify aromatase inhibitors (AID 743083); also: nearly all actives have a fitted effect of over 55% in size; also: potency is read from the fitted curve at half-maximal effect
[7] = qHTS assay to identify aromatase inhibitors - cell viability counter screen (AID 743084);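 also: cells stimulated with testosterone during compound exposure; nearly all actives have a fitted effect of over 55% in size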; also: potency is read from the fitted curve at half-maximal effect
[8] = molecular target: Aryl hydrocarbon receptor (Homo sapiens) (UniProt P35869); assay: qHTS assay to identify small molecule that activate the aryl hydrocarbon receptor (AhR) signaling pathway (AID 743085);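 also: HG2L7.5c1 human HepG2 liver cells with stably integrated DRE-driven firefly reporter; nearly all actives have a fitted effect of over 15% in size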
Procedure, shortened: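 Steps: seed HepG2-AhR-luc cells; allow 5 h at 37C; pin-transfer test compound or vehicle; incubate 24 h at 37C; add viability dye (30 min, 37C) and read fluorescence; add luciferase substrate (30 min, RT) and read luminescence.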

[9] = qHTS assay to identify small molecule that activate the aryl hydrocarbon receptor (AhR) signaling pathway - cell viability counter screen (AID 743086); also: nearly all actives have a fitted effect of over 45% in size; also: potency is read from the fitted curve at half-maximal effect
Procedure, shortened: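 Cytotoxicity counter screen: CellTiter-Fluor signal (30 min, 37 C) in 4000 HepG2 cells/well carrying the DRE-luciferase reporter, following 24 h compound exposure at 37 C.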

[10] = molecular target: Peroxisome proliferator-activated receptor gamma (Homo sapiens) (UniProt P37231); assay: qHTS assay to identify small molecule agonists of the peroxisome proliferator-activated receptor gamma (PPARg) signaling pathway (AID 743094; active = well fitted activation curve with a large enough effect in the signal ratio in the repeat runs, not every such curve was filed as active; the % refers to the signal ratio)
Procedure, shortened: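 Reporter activation was scored by fluorescence of cleaved LiveBLAzer B/G substrate (1 h, room temperature) in PPARg-bla HEK293H cells previously treated 17 h at 37C with DMSO-dissolved compounds.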

[11] = qHTS assay to identify small molecule phospholipidosis (PLD) inducers (AID 1259344; active = well fitted curve in the direction sought with a large enough effect; an effect the other way counts as inactive or inconclusive)
Procedure, shortened: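 Accumulated phospholipid, stained red by LipidTOX during 24 h compound treatment of HepG2 cells at 37 C, is quantified from images as pit number and intensity, normalised per cell using Hoechst-stained nuclei.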

[12] = qHTS assay to identify small molecule antagonists of the thyroid receptor (TR) signaling pathway (AID 743065); also: nearly all actives have a fitted effect of over 55% in size; also: potency is read from the fitted curve at half-maximal effect
Procedure, shortened: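 Antagonism measured as loss of luciferase signal in GH3 cells stably carrying a TRE-luciferase reporter, co-treated with compound and T3 (1 nM final) for 23.5 h at 37 C. Viability was read in the same well by CellTiter-Fluor.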

[13] = system: thyroid hormone receptor (rat, GH3 cells); assay: qHTS assay to identify small molecule agonists of the thyroid receptor (TR) signaling pathway (AID 743066; calls by dose curve)
[14] = qHTS assay to identify small molecule antagonists of the estrogen receptor alpha (ER-alpha) signaling pathway - cell viability counter screen (AID 743074; calls by dose curve; also: nearly all actives have a fitted effect of over 45% in size)
[15] = qHTS assay to identify small molecule antagonists of the estrogen receptor alpha (ER-alpha) signaling pathway using the BG1 cell line (AID 743080; calls by dose curve;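 also: BG1 cells stimulated with 17beta-estradiol alongside compound; nearly all actives have a fitted effect of over 25% in size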)
Procedure, shortened: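 Luciferase inhibition measured with ONE-Glo after 30 min at RT in BG1Luc4E2 cells given test compounds and 17beta-estradiol for 21.5 h at 37 C; CellTiter-Fluor viability read in the same wells beforehand.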

Peroxisome proliferator-activated receptor gamma (Homo sapiens), sequence (P37231 whole entry, looked up): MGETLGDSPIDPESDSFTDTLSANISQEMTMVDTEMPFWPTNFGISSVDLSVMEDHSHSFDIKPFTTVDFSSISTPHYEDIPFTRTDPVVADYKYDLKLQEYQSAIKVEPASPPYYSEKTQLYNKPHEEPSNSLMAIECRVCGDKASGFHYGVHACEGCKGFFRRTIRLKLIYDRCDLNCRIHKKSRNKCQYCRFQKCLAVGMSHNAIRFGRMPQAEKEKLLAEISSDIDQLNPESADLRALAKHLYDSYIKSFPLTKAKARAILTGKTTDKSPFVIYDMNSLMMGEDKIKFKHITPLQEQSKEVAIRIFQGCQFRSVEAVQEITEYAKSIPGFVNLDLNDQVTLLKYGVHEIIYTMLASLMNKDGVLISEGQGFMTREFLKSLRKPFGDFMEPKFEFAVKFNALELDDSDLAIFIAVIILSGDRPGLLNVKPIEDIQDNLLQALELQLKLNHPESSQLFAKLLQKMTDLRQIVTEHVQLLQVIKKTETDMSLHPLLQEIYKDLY
Aryl hydrocarbon receptor (Homo sapiens), sequence (P35869 whole entry, looked up): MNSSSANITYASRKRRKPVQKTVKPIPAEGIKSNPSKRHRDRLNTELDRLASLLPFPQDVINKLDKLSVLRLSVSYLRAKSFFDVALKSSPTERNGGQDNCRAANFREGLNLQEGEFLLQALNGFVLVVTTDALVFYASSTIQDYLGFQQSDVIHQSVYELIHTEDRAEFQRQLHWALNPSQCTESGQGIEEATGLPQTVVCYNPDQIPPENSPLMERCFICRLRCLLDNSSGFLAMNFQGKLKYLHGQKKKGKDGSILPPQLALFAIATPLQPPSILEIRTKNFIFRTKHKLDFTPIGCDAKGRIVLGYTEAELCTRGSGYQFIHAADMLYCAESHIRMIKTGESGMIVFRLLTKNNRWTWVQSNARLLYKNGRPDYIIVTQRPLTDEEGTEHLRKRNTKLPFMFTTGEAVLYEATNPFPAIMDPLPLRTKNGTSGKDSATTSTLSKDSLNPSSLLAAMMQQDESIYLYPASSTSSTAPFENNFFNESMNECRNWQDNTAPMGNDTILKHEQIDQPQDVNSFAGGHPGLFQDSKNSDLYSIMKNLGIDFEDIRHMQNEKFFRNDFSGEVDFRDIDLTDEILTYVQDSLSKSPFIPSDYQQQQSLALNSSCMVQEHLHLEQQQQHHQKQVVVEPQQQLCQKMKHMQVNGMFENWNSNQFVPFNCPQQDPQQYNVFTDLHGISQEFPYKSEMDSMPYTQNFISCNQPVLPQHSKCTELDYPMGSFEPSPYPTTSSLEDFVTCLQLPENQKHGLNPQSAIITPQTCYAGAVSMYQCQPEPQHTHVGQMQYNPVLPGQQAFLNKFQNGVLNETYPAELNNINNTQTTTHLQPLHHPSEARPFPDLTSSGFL
Aromatase (Homo sapiens), sequence (P11511 whole entry, looked up): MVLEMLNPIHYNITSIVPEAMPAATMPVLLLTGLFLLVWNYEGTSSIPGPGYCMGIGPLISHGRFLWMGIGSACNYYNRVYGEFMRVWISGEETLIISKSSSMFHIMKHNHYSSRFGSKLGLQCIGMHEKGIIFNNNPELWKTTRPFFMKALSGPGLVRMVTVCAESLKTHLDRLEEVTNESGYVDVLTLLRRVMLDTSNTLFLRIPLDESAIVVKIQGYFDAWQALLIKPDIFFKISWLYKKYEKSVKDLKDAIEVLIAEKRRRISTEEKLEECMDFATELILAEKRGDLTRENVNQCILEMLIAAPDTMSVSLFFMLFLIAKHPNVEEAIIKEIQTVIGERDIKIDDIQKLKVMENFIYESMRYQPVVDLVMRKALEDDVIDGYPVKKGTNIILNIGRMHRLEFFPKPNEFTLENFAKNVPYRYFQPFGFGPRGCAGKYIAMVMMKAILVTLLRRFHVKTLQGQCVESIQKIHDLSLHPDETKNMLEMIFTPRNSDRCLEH
Estrogen receptor (Homo sapiens), sequence (P03372 whole entry, looked up): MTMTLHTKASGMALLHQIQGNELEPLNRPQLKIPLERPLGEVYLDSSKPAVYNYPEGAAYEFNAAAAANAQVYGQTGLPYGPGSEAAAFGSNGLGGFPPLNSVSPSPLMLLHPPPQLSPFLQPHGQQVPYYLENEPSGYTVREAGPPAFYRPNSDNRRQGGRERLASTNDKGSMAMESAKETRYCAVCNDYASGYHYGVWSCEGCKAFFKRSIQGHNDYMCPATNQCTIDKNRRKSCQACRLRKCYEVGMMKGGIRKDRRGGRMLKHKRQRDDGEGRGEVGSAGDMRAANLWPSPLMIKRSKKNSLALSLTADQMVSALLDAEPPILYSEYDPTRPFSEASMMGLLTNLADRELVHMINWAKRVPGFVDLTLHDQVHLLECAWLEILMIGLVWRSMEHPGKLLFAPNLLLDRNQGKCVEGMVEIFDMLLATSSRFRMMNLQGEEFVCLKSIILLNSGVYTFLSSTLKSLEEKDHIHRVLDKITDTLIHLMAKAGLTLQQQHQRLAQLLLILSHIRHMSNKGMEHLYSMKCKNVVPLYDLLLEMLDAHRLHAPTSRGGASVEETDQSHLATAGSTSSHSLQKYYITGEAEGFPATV

Structure (SMILES) | Potency [1] | Potency [2] | Potency [3] | Potency [4] | Potency [5] | Potency [6] | Potency [7] | Potency [8] | Potency [9] | Potency [10] | Potency [11] | Potency [12] | Potency [13] | Potency [14] | Potency [15] | PLD induction [11] | activation [4]
COC1=C(C(=O)O)N2C(=O)[C@@H](NC(=O)[C@H](N)C3=CCC=CC3)[C@H]2SC1 | inactive | inactive | inactive | inactive | inactive | inactive | inactive | inactive | inactive | inactive | inactive |  |  |  |  |  | 
CO/N=C(\C(=O)N[C@@H]1C(=O)N2C(C(=O)OCOC(=O)C(C)(C)C)=C(/C=C\c3scnc3C)CS[C@H]12)c1csc(N)n1 |  | inactive | inactive | inactive | inactive | inactive | inactive | inactive | inactive | inactive |  | inactive | inactive | inactive | inactive | -0.933% [at 7.66 µM] | 
C/C1=C2N=C(/C=C3N=C(/C(C)=C4\[N-]C(C(CC(N)=O)C4(C)CCC(=O)NCC(C)OP(=O)([O-])OC4C(CO)OC(n5cnc6cc(C)c(C)cc65)C4O)C4(C)N=C1C(CCC(N)=O)C4(C)CC(N)=O)C(CCC(N)=O)C\3(C)C)C(CCC(N)=O)C/2(C)CC(N)=O.[CH3-].[Co+3] (configuration not stated) |  |  |  |  |  | 13.3 µM (active) | 23.7 µM (active) | inactive | 26.6 µM (active) | inactive | inactive | 11.9 µM (active) | inactive |  |  |  | 
OCC(O)COc1ccc(Cl)cc1 (configuration not stated) |  | inactive | inactive | inactive | inactive | inactive | inactive | inactive | inactive | inactive | inactive | inactive | inactive |  | inactive |  | 
CCC(=O)Oc1ccc2c(c1)CC[C@@H]1[C@@H]2CC[C@]2(C)[C@@H](OC(=O)CC)CC[C@@H]12 |  |  |  |  | inactive |  | inactive | inactive |  | inactive | inactive | inactive | inactive | inactive | inactive |  | 99.5% (active)
CS(=O)(=O)NC(=O)CCC/C=C\C[C@H]1C(=O)C[C@@H](O)[C@@H]1/C=C/[C@H](O)COc1ccccc1 |  | inactive | inactive | inactive |  | inactive | inactive | inactive | inactive | inactive | inactive | inactive | inactive | inactive |  |  | 
NC(=O)C[C@@H](N)C(=O)O | inactive |  |  |  |  | inactive | inactive | inactive |  |  | inactive |  | inactive | inactive |  |  | 
C/C(=C(\CCOC(=O)c1ccccc1)SS/C(CCOC(=O)c1ccccc1)=C(/C)N(C=O)Cc1cnc(C)nc1N)N(C=O)Cc1cnc(C)nc1N |  | inactive | inactive |  | inactive | inactive | inactive | inactive | inactive | inactive | inactive | 23.7 µM (active) | inactive | inactive | inactive |  | 
NCCC[C@H](N)C(=O)O |  | inactive | inactive | inactive |  | inactive | inactive | inactive | inactive | inactive | inactive | inactive | inactive |  | inactive |  | 
O=C(Nc1ccc(/C=C/c2ccc(NC(=O)c3cc(S(=O)(=O)O)c4cccnc4c3O)cc2S(=O)(=O)O)c(S(=O)(=O)O)c1)c1cc(S(=O)(=O)O)c2cccnc2c1O |  | inactive | inactive | inactive | inactive | inactive |  |  | inactive | inactive |  |  | inactive | inactive | inactive | -0.0305% [at 7.66 µM] | 
CC(=O)OC[C@H]1O[C@@H](O[C@H]2[C@H](O)[C@@H](OC(=O)c3ccccc3C(=O)O)[C@H](O)O[C@@H]2COC(C)=O)[C@H](O)[C@@H](OC(=O)c2ccccc2C(=O)O)[C@@H]1O |  | inactive | inactive | inactive | inactive | inactive | inactive |  | inactive | inactive |  | inactive | inactive |  | inactive | 5.14% [at 0.306 µM] | 
COc1cc2[nH]c(C)c(CCN3CCN(c4ccccc4)CC3)c2cc1OC |  | inactive | inactive | inactive | inactive | inactive |  | inactive |  | inactive | inactive |  | inactive | inactive | inactive |  | 
C#CCC(Cc1cnc2nc(N)nc(N)c2n1)c1ccc(C(=O)N[C@@H](CCC(=O)O)C(=O)O)cc1 (some centres not stated) |  | inactive | inactive | inactive | inactive | inactive | inactive | inactive | inactive |  |  | 0.75 µM (active) | inactive |  |  | 6.01% [at 0.306 µM] | 
CC(C)(C)NC(=O)[C@H]1CC[C@H]2[C@@H]3CC=C4C=C(C(=O)O)CC[C@]4(C)[C@H]3CC[C@]12C |  | inactive | inactive | inactive |  | inactive | inactive |  | inactive |  | inactive | inactive | inactive |  | inactive |  | 
O=P(O)(O)C(O)(Cc1cnc2ccccn12)P(=O)(O)O |  | inactive | inactive | inactive |  | inactive | inactive |  | inactive | inactive | inactive | inactive | inactive | inactive | inactive |  | 
